Only some compounds are listed: those with a hit (about 2.6% of all), similar ones and a draw of the others.
NOD2-RIPK2 inh = NOD2-RIPK2 protein interaction inhibition; O43353; CHO BLA complementation NOD2-RIPK2, CCF4 ratio; inhibition, % at 4.98 µM; 360,000 tested, 0.38% active; AID 624267; in the data active = inhibition above about 21%;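 also: 0% = vehicle only and 100% = reference blocker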
TLR4-MyD88 BLA = TLR4-MyD88 interaction inhibition in cells; O00206+Q99836; AID 861; 200,000 tested, 0.18% active; HeLa CL3-4 TLR4/MyD88 BLA complementation, FRET ratio; inhibition, % at 8.4 µM; in the data active = inhibition above about 25%;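 also: 0% = vehicle and 100% = reference inhibitor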
TLR9-MyD88 block = blocks human TLR9 binding to MyD88. Q9NR96+Q99836. CHO BLA complementation TLR9-MyD88, CCF4 FRET ratio. inhibition, % at 4.98 µM. 340,000 tested, 0.21% active. AID 504734;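 active = inhibition above the mean over all tested compounds plus 3 SD, cut at about 21% in these data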;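 also: 0% = DMSO only wells and 100% = clavulanate BLA inhibitor control wells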
ABHD5 PLIN5 PPI = ABHD5-PLIN5 protein interaction inhibition. Split G. princeps luciferase complementation, luminescence, 4 h. inhibition, % at 4 µM. 360,000 tested, 0.78% active;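 active = inhibition above the mean inhibition across every tested compound plus 3 SD, cut at about 22% in these data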;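 also: 0% = DMSO only wells and the 100% control is not disclosed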
PRMT1 FP inh = blocks human protein arginine methyltransferase 1; AID 652257; 370,000 tested, 1.3% active; recombinant PRMT1, activity-based probe fluorescence polarization; Q99873; inhibition, % at 2.79 µM;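 active = inhibition above about 21% made by adding two undisclosed values, limit read from the data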
Target sequence (Q99873 whole entry, looked up): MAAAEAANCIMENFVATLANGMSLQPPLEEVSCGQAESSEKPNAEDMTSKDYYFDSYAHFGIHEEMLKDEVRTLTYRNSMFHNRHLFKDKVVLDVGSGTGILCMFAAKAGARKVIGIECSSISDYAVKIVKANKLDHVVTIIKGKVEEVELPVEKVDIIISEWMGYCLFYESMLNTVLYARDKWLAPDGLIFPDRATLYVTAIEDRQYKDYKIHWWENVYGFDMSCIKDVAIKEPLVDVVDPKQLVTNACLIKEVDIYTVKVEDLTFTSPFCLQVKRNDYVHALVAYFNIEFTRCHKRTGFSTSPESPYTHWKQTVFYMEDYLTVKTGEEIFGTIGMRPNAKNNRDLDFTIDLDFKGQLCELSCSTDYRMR
Granule exo inh = blocks lytic granule exocytosis; TALL-104 LAMP-1 surface exposure, flow cytometry; cells stimulated with thapsigargin and PMA; inhibition, % at 10 µM; 360,000 tested, 0.66% active; AID 651702;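 active = inhibition above about 55%, limit read from the data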
* marks the source's active call; other numbers are inactive results; . = no result given.

SMILES | NOD2-RIPK2 inh | TLR4-MyD88 BLA | TLR9-MyD88 block | ABHD5 PLIN5 PPI | PRMT1 FP inh | Granule exo inh
CC1CCN(CCCNC(=O)c2cc3c(s2)-c2ccccc2OC3)CC1 | 9 | . | -5 | 17 | 0 | 8
Cc1nn(Cc2ccc(C(=O)NC(C)(C)C)o2)c(C)c1Br | 1 | -3 | 3 | 3 | 24* | 1
COc1cc(CNn2c(C)n[nH]c2=S)cc(Cl)c1OCc1ccccc1 | -5 | -13 | -4 | -11 | 24* | 1
COc1ccc(OC)c(C2=Nn3c(nnc3-c3ccncc3)SC2)c1 | -7 | . | -4 | -2 | 3 | 64*
CC(=O)Nc1ccc(S(=O)(=O)Nc2nc3ccccc3nc2Nc2ccc(N)cc2)cc1 | 8 | . | 4 | 5 | 23* | 0
CCc1ccccc1NC(=O)CC(=O)Nc1ccccc1CC | 9 | . | 0 | 4 | 0 | -14
Nc1cccnc1Sc1ccc(Cl)cc1 | -1 | 3 | 18 | 0 | -2 | -4
S=c1[nH]nc(-c2ccccc2)n1/N=C/c1ccc(Cl)cc1 | -12 | . | 1 | -5 | 22* | -8
O=c1ccc2ccc(O[C@@H]3O[C@H](CO)[C@@H](O)[C@H](O)[C@H]3O)c(O)c2o1 | 11 | . | -4 | -9 | -1 | -8
O=C(Nc1ccc2c(c1)oc1ccccc12)c1ccncc1 | -5 | 5 | 6 | 22* | 7 | 1
CC(=O)N1CCc2c(sc(NC(=O)C3CC3)c2-c2nc3ccccc3s2)C1 | 1 | -5 | 5 | -6 | 30* | 47
COc1cccc(CNC(=O)[C@H]2CCCN2C(=O)[C@H]2CCCN2C(=O)OC(C)(C)C)c1 | . | . | . | . | -1 | .
COc1ccc(Cl)cc1/C=C1/C(=O)ON=C1C | 8 | . | 1 | 8 | -1 | -8
N#Cc1ccc(CSc2nnc(-c3c[nH]c4ccccc34)n2-c2ccccc2)cc1 | -2 | -3 | 0 | 16 | -10 | 96*
O=C(CC(SCc1ccco1)c1ccc(O)cc1)c1cccs1 (configuration not stated) | -2 | 5 | 1 | -4 | 22* | -4
CN(C)CCCn1c(SCC(=O)N2CC(=O)Nc3ccccc32)nc2ccccc2c1=O | -6 | -4 | -14 | -5 | 21* | 0
COC(=O)[C@]12C[C@H](CC(=O)NCCc3ccccc3OC)C(=O)N(Cc3ccccc3)C1=C[C@H](COCc1ccccc1)O[C@@H]2C | . | . | . | . | -2 | .
O=C(c1cccs1)c1no[n+]([O-])c1C(=O)c1cccs1 | -5 | -7 | -3 | -2 | . | 82*
CC1CCCN(c2cccc3c2S(=O)(=O)N(Cc2cccc(Cl)c2)[C@@H](C)[C@H](c2ccccc2)O3)C1 (some centres not stated) | . | . | . | . | 1 | .
CCN1CCN(CCNC(=O)c2ccc(/C=C3\Sc4ccccc4N(Cc4ccccc4F)C3=O)cc2)CC1 | 12 | -11 | 6 | 17 | -3 | 72*
Cc1cccc(C)c1-n1nnnc1C1c2ccccc2OCC(=O)N1Cc1ccc(F)cc1 (configuration not stated) | . | . | . | . | -4 | .
N#Cc1ccc(S(=O)(=O)NC(=O)[C@H]2O[C@@H](n3ccc(=O)[nH]c3=O)[C@H](O)[C@@H]2O)cc1 | . | . | . | . | -4 | .
C#CCOCCOCCOCCNc1nc(N2CCN(C(=O)CCCCCCCCCCNC(=O)Cn3cc(C[C@@H](C)O)nn3)CC2)nc(N2CCN(C(=O)CCCCCCCCCCNC(=O)[C@H](CCCN=C(N)N)n3cc(C[C@@H](C)CC)nn3)CC2)n1 | 24* | . | 19 | 55* | . | 16
CCOC(=O)C1=C(CSc2nc(CC)c(C)cc2C#N)OC(N)=C(C#N)C1c1ccc(OC)cc1 (configuration not stated) | 8 | -6 | 3 | -2 | 21* | 1
COc1ccc(N2C(=O)CC(N3CCOCC3)C2=O)cc1 (configuration not stated) | 5 | 3 | 6 | 0 | 21* | 2
SMILES | NOD2-RIPK2 inh | TLR4-MyD88 BLA | TLR9-MyD88 block | ABHD5 PLIN5 PPI | PRMT1 FP inh | Granule exo inh
Cc1cc(N2CCN(C(=O)OC(C)(C)C)C[C@@H]2C)ccc1Br | . | . | . | . | -4 | .
O=C(NCCc1cccnc1)C1CCC(=O)N(CCc2cccc(F)c2)C1 (configuration not stated) | -14 | . | 4 | 22* | -4 | -2
Cc1cc(NC(=O)CCS(=O)(=O)c2nc(-c3ccccc3)cc(C(F)(F)F)n2)no1 | 23* | . | 11 | 42* | 0 | 49
COc1ccccc1-c1ccc(/C=C2/C=C(C)OC2=O)o1 | -3 | -1 | -3 | 23* | 19 | 10
COc1ccc(-c2cc(C(F)(F)F)nc(S(=O)(=O)CCCC(=O)Nc3cccc(O)c3)n2)cc1OC | -4 | 12 | . | 23* | -1 | -2
CCN(C(=O)c1ccccc1)c1ccc([N+](=O)[O-])cc1 | 6 | -8 | -12 | 0 | 0 | -1
NS(=O)(=O)c1ccc(NC(=O)c2cc(-c3cc(Cl)ccc3O)n[nH]2)cc1 | 5 | . | -2 | 13 | 4 | 27
N#CC1(C#N)CC(C=O)=C(N)C1(C#N)CC(=O)c1ccc(F)cc1 (configuration not stated) | -2 | -2 | 5 | -25 | 24* | 0
O=C1CCCC2=C1C(c1ccc(O)c(O)c1)Nc1ccc3ncccc3c12 (configuration not stated) | -16 | -4 | -7 | 1 | 34* | 9
Clc1ccc(C[n+]2csc3ccccc32)cc1 | 4 | 7 | 5 | -3 | 63* | 47
CC1(C)OC1COc1c2ccoc2cc2oc(=O)ccc12 (configuration not stated) | -21 | 0 | -9 | 4 | -8 | 80*
Cc1cc(N/N=C/c2ccc(O)c(C)c2O)nc(-c2ccccc2O)n1 | 12 | -11 | -1 | 2 | 1 | 80*
N#Cc1c(NC(=O)c2ccccc2Cl)n(Cc2ccccc2)c2nc3ccccc3nc12 | 2 | -4 | -8 | -43 | 2 | 104*
CCOC(=O)C(=N/O)/C(C)=N/NC(C)=O | 1 | -6 | -11 | 0 | 1 | -1

High-throughput results deposited in PubChem by several laboratories.
